# Data reported in paper PMC5540273 (PLoS ONE, 2017).
# Tests used:
# Conditions in all cases: concentration: 1 μM, replicates: in singlicate; n = 1
# [1] = test system: SGK3
# [2] = test system: SGK
# [3] = test system: SIK2
# [4] = test system: SIK
# [5] = test system: SLK
# [6] = test system: T1, SNARK
# T1 construct: gene NUAK2
# [7] = test system: SNRK
# [8] = test system: SRC
# [9] = test system: SRMS
# [10] = test system: SRPK1
# 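Also: KINOMEscan kinase panel screen.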
SMILES,%Inh [1] [%],%Inh [2] [%],%Inh [3] [%],%Inh [4] [%],%Inh [5] [%],%Inh [6] [%],%Inh [7] [%],%Inh [8] [%],%Inh [9] [%],%Inh [10] [%]
Nc1nccc(-c2c(-c3ccc(F)cc3)ncn2C2CCN(Cc3ccccc3)CC2)n1 [SB-219980],28,2,24,6,0,38,0,0,11,0
COC(=O)C(Cc1ccccc1)NC(=O)NC1CCN(c2ccnc(Nc3ccc(F)cc3)n2)C1 (stereo not shown) [GSK1379714],0,2,0,0,22,0,0,1,5,15
CSc1ccc(-c2nc3n(c2-c2ccncc2)CCC3)cc1 [SKF-105561],6,0,0,0,7,0,18,0,13,2
CNCc1ccc2nc(NC(=O)c3ccc(C(C)(C)C)cc3)cn2c1,31,2,4,3,0,34,20,3,0,33
CC(C)c1ccc(O)cc1Nc1ccnc2ccc(C(F)(F)F)cc12 [GW482059],4,7,0,0,9,3,0,14,0,35
COC(=O)c1cccc(NC(=O)NC2CCN(c3ccnc(Nc4ccc(F)cc4)n3)C2)c1 (stereo not shown) [GSK1379725],0,0,0,2,0,0,0,0,0,23
O=C(Nc1n[nH]c2nc(-c3cccs3)c(Br)cc12)C1CC1 [SB-735297],15,26,0,0,7,10,0,0,5,22
COc1ccc(Nc2nccc(N3CCC(NC(=O)C(C)c4ccc(Cl)cc4)CC3)n2)cc1 (stereo not shown) [GSK1379812],0,0,0,54,28,0,0,10,0,10
Cl.Cl.Cl.N#Cc1ccc(CCNc2nccc(-c3cccc(CN4CCNCC4)c3)n2)cc1 [GSK2137462],10,0,2,0,6,12,0,15,2,21
COC(=O)c1cccc(NC(=O)NC2CCN(c3ccnc(Nc4ccc(OC)cc4)n3)C2)c1 (stereo not shown) [GSK1379746],0,9,0,0,7,0,0,0,0,0
Fc1ccc(-c2nn3cccc(F)c3c2-c2ccncc2)cc1 [GW475620],0,0,12,3,16,0,0,1,0,3
O=C(Nc1n[nH]c2nc(-c3cccs3)c(Br)cc12)C1CCCC1 [SB-743341],40,0,0,17,38,34,19,7,0,0
CNC(=O)c1ccc(C)c(-n2c(C)cc(OCc3ccc(F)cc3F)c(Br)c2=O)c1,0,0,0,0,0,0,0,0,0,14
Cc1ccccc1Cn1ccn2c(=O)cc(N3CCOCC3)nc12 [GSK2269905],2,0,0,0,20,0,0,0,0,24
CC(=O)c1c(C)c2cnc(Nc3ccc(N4CCNCC4)cn3)nc2n(C2CCCC2)c1=O,5,0,10,0,0,0,8,0,0,32
c1ccc(-c2ccnc3[nH]ccc23)cc1 [SB-693578],10,18,25,0,6,48,0,0,0,0
CCn1c(-c2c(N)noc2C)nc2cnccc21 [SB-737856],0,0,0,0,4,0,0,0,0,0

SMILES,%Inh [1] [%],%Inh [2] [%],%Inh [3] [%],%Inh [4] [%],%Inh [5] [%],%Inh [6] [%],%Inh [7] [%],%Inh [8] [%],%Inh [9] [%],%Inh [10] [%]
COc1cccc(NC(=O)Nc2ccc(C)c(-c3ccc(C(=O)Nc4ccncc4)cc3)c2)c1 [GSK1398474],11,0,0,10,7,13,3,31,0,31
O=C(Nc1n[nH]c2nc(-c3ccco3)c(Br)cc12)C1CCN(Cc2ccccc2)C1.O=C(O)[C@H](O)[C@@H](O)C(=O)O (stereo not shown) [SB-742034],24,18,9,52,8,11,0,0,17,28
COc1nccc(-c2c(-c3ccc(F)cc3)ncn2CCCN2CCOCC2)n1 [SB-282852],0,13,0,0,30,0,0,0,0,0
CS(=O)(=O)CCNCc1nc(-c2ccc3ncnc(Nc4ccc(OCc5ccccc5)c(Cl)c4)c3c2)cs1.Cl [GW582764],0,11,0,6,14,0,0,0,0,10
O=C1NC(=O)C(c2ccc(Cl)cc2)=C1Nc1cccc(Cl)c1 [SB-317651],0,0,0,0,14,0,0,2,0,0
COC(=O)C(NC(=O)NC1CCN(c2ccnc(Nc3ccc(F)cc3)n2)C1)c1ccccc1 (stereo not shown) [GSK1379712],2,2,3,0,4,5,0,0,0,0
Cc1ccc(NC(=O)c2ccc(Cl)cc2)cc1-c1ccc(C(=O)Nc2ccncc2)cc1 [GSK1398467],0,0,0,0,19,0,0,0,0,13
COc1cc2ncnc(Nc3cccc(Br)c3)c2cc1OC.Cl [GI230329],0,22,0,0,65,3,23,20,21,34
COc1cccc(CNC(=O)NC2CCN(c3ccnc(Nc4ccc(F)cc4)n3)C2)c1 (stereo not shown) [GSK1379723],0,0,14,0,15,0,0,0,0,33
COc1ccc(Nc2nccc(N3CCC(NC(=O)C(C)c4ccc(Cl)cc4)C3)n2)cc1 (stereo not shown) [GSK1379735],0,10,13,0,33,0,48,0,2,39
Fc1ccc(-c2nc3n(c2-c2ccncc2)CCS3)cc1 [GI98581],0,0,0,17,25,0,0,9,0,23
COc1ccc(Nc2nccc(NCCNC(=O)Nc3cc(C)ccc3C)n2)cc1 [GSK1379899],0,0,0,0,27,0,0,0,0,34
O=C(Nc1n[nH]c2cc(-c3ccsc3)ccc12)C1CC1 [SB-732932],26,6,0,4,0,29,15,0,13,45
FC(F)(F)c1ccccc1-c1cc(-c2c[nH]nc2-c2ccccn2)ccn1 [GW679396],1,0,0,0,15,0,0,0,0,3
Cc1ccccc1-c1cc(-c2c[nH]nc2-c2ccccn2)ccn1 [GW680061],0,0,0,0,0,1,0,0,0,0
Cc1c(Cn2c(C)c(C)n3c(=O)cc(N4CCOCC4)nc23)cccc1C(F)(F)F [GSK2328680],0,16,0,0,22,0,0,0,0,6
Cc1ccc(NC(=O)Nc2ccccc2)cc1-c1ccc(C(=O)Nc2ccncc2)cc1 [GSK1398471],10,0,0,6,13,4,0,20,0,33
